Drawing on publication PMC10812921, “Transcriptional Coactivator BOB1 (OBF1, OCA-B) Modulates the Specificity of DNA Recognition by the POU-Domain Factors OCT1 and OCT2 in a Monomeric Configuration”, this text covers binding signal for 32 sequences.

Sequence of POU1 (OCT1 POU domain) (P14859 260-458): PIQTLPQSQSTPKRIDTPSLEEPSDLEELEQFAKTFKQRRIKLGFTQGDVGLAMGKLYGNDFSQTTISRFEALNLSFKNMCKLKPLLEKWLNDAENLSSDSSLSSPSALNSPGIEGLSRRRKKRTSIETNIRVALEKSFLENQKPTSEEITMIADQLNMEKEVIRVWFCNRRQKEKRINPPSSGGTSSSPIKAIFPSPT

The assay has as its target POU1 (OCT1 POU domain) (human, UniProt P14859 260-458). The assay is described as follows: EMSA-SELEX-seq; no BOB1; 20 mM Tris-HCl pH 7.6, 140 mM NaCl, 10% glycerol, 0.5 mM EDTA, 0.05% Triton X-100, 0.1 mg/mL BSA, 0.1 mg/mL poly(dI-dC), 5 mM DTT, room temperature, 20 min; high values mean tight binding. The following applies: protein: recombinant; dsDNA, one strand shown. In short, it runs like this:
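A double-stranded random 35-nt library (300 ng, PCR-amplified) was incubated with 30 ng tagged POU-domain protein, with or without 28 ng coactivator protein, in 20 μL Tris–HCl pH 7.6 binding buffer for 20 min at RT. The proteins had been expressed in E. coli BL21, purified under denaturing conditions and renatured. Complex bands from native 6% PAGE were eluted and PCR-amplified over four rounds, then sequenced on Illumina. For binding preference, the percentage of sequenced 8-mers matching a motif pattern was calculated.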
A general note: In EMSA bound probe runs differently from free probe, usually more slowly.
Take AATTGAAA: the binding signal was 0.113 % of ANNNNAAN 8-mers.

Turning to ACCACAAC, the binding signal was 0.0107 % of ANNNNAAN 8-mers.

Take ACAGCAAC: the binding signal is 0.0153 % of ANNNNAAN 8-mers. As for ACCGCAAG, the figure is 0.0114 % of ANNNNAAN 8-mers; as for AGGGAAAG, 0.194 % of ANNNNAAN 8-mers; as for ACCATAAA, 0.0625 % of ANNNNAAN 8-mers. Under ACACGAAG stands 0.0206 % of ANNNNAAN 8-mers. Consider AACGCAAC, for which the binding signal is 0.013 % of ANNNNAAN 8-mers. Under ACCGCAAC stands 0.0114 % of ANNNNAAN 8-mers; under ACCACAAG, 0.0114 % of ANNNNAAN 8-mers. Under ACGCCAAG stands 0.0145 % of ANNNNAAN 8-mers; under ACTGCAAG, 0.0133 % of ANNNNAAN 8-mers. Under AACCCAAG stands 0.0111 % of ANNNNAAN 8-mers; under AGCACAAC, 0.0114 % of ANNNNAAN 8-mers.

As to ACCCTAAC, the binding signal is 0.0107 % of ANNNNAAN 8-mers. Under AGACCAAT stands 0.0275 % of ANNNNAAN 8-mers. Under ATTTAAAG stands 0.183 % of ANNNNAAN 8-mers. ATAGAAAT: the binding signal is 0.0782 % of ANNNNAAN 8-mers.

In the case of AACCTAAC, the binding signal is 0.013 % of ANNNNAAN 8-mers. For the sequence ACAGCAAG, the binding signal is 0.0156 % of ANNNNAAN 8-mers. Under AAGCAAAA stands 0.142 % of ANNNNAAN 8-mers.

In the case of ACTGCAAC, the binding signal was 0.0114 % of ANNNNAAN 8-mers. Under AAGTCAAC stands 0.0256 % of ANNNNAAN 8-mers.

In the case of AGAATAAT, the binding signal is 0.203 % of ANNNNAAN 8-mers. Under ATAGCAAT stands 0.0515 % of ANNNNAAN 8-mers.

On to AGCTGAAA, for which the binding signal was 0.0267 % of ANNNNAAN 8-mers.

Regarding ATCTTAAG, the binding signal was 0.0461 % of ANNNNAAN 8-mers. As for AGCTTAAC, the figure is 0.0194 % of ANNNNAAN 8-mers; as for ACCGAAAC, 0.0107 % of ANNNNAAN 8-mers.

As to ACCTCAAG, the binding signal was 0.0141 % of ANNNNAAN 8-mers.

In the case of ACCCGAAC, the binding signal was 0.0111 % of ANNNNAAN 8-mers. Under AGGCCAAA stands 0.029 % of ANNNNAAN 8-mers.
